Source: PubChem BioAssay (Tox21)
The source made the active and inactive calls. Entries that show only a call come without a potency. Unless noted, calls come from the whole dose curve; as a rule, active = well fitted curve in the direction sought with a large enough effect in the repeat runs; inconclusive = weak or mixed curves; inactive = no such curve, though single readings can be large; an effect the other way counts as inactive or inconclusive.

Assays:
[1] = qHTS assay for small molecules that induce genotoxicity in human embryonic kidney cells expressing luciferase-tagged ATAD5 (AID 651632); note: nearly all actives have a fitted effect of over 15% in size; note: potency is the fitted concentration of half-maximal effect
How it was run: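 HEK293T cells carrying luciferase-tagged ATAD5 were given compound or DMSO vehicle and incubated 16 hr at 37C, 5% CO2. Luciferase activity was read after 30 min at room temperature with Amplite; a rise signals genotoxic stress.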

[2] = qHTS assay for small molecule agonists of the p53 signaling pathway - cell viability (AID 651633; calls by dose curve; note: nearly all actives have a fitted effect of over 30% in size; note: potency is the fitted concentration of half-maximal effect)
How it was run: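 p53RE-bla cells, seeded at 4,000 per well and rested 5 h at 37 C/5% CO2, received compounds in DMSO for 16 h at 37 C. CellTiter-Glo was then added, and luminescence was read after 30 min at room temperature to gauge cytotoxicity.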

[3] = qHTS assay for small molecules that induce genotoxicity in human embryonic kidney cells expressing luciferase-tagged ATAD5 - cell viability (AID 651634; calls by dose curve; note: nearly all actives have a fitted effect of over 25% in size; note: potency is the fitted concentration of half-maximal effect)
How it was run: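 HEK293T cells carrying luciferase-tagged ATAD5, 2,000 cells/well, exposed to compound for 15.5 hr at 37C. Viability read as live-cell protease activity by CellTiter-Fluor fluorescence after 30 min at 37C.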

[4] = qHTS assay for small molecule disruptors of the mitochondrial membrane potential - cell viability (AID 720634; calls by dose curve; note: nearly all actives have a fitted effect of over 20% in size; note: potency is the fitted concentration of half-maximal effect)
How it was run: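 HepG2 cells, 2,000 per well, attached overnight, then treated 1 hr at 37 C, 5% CO2. Viability read as ATP by CellTiter-Glo luminescence after 30 min at room temperature. Read in the same wells as the m-MPI membrane-potential dye assay.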

[5] = qHTS assay to test for compound auto fluorescence at 590 nm (red) in HepG2 cells (AID 720674)
How it was run: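 Intrinsic compound fluorescence in the red window (Ex/Em 540/590 nm) is measured in attached HepG2 cells exposed for 1 hr, DMSO vehicle as baseline, benchmarked to Rose Bengal sodium.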

[6] = qHTS assay to test for compound auto fluorescence at 535 nm (green) in HepG2 cells (AID 720675)
[7] = qHTS assay to test for compound auto fluorescence at 460 nm (blue) in HEK293 cells (AID 720678)
How it was run: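 HEK293, 2,000 cells/well, 10% dialyzed FBS; attach 4-5 hr 37C; pin compound or DMSO; o/n 37C/5% CO2; fluorescence 405/460 nm; triamterene-equivalent units.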

[8] = qHTS assay to test for compound auto fluorescence at 590 nm (red) in HEK293 cells (AID 720679)
How it was run: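 Intensity at 540nm excitation and 590nm emission is reported as Rose Bengal sodium-equivalent autofluorescence. Measurements followed overnight exposure (37C, 5% CO2) of HEK293 cells, 2,000 per well, to 23 nL compound.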

[9] = qHTS assay to test for compound auto fluorescence at 535 nm (green) in HEK293 cells (AID 720680)
[10] = qHTS assay to test for compound auto fluorescence at 460 nm (blue) in HEK293 cell free culture (AID 720681)
How it was run: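 Test compounds were pinned into cell-free culture medium (DMEM with 10% FBS) and fluorescence was read directly at Ex/Em 405/460 nm. Signals were expressed as fluorescence equivalents of triamterene, with DMSO vehicle as control.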

[11] = qHTS assay to test for compound auto fluorescence at 535 nm (green) in HEK293 cell free culture (AID 720682)
How it was run: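 Measurement is a direct plate read of green fluorescence (485 nm in, 535 nm out) after compound addition to serum-supplemented DMEM lacking cells, with fluorescein used to express intensities.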

[12] = qHTS assay to test for compound auto fluorescence at 590 nm (red) in HEK293 cell free culture (AID 720683)
How it was run: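 Tox21 10K library compounds were pinned into cell-free DMEM with 10% FBS and fluorescence was read at excitation 540 nm. Activity is expressed as Rose Bengal sodium equivalency.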

[13] = qHTS assay to test for compound auto fluorescence at 590 nm (red) in HepG2 cell free culture (AID 720684)
How it was run: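 Red fluorescence (540 nm excitation, 590 nm emission) was measured after compound transfer into cell-free MEM supplemented with 10% FBS. Values are equivalencies against Rose Bengal sodium.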

[14] = qHTS assay to test for compound auto fluorescence at 460 nm (blue) in HepG2 cell free culture (AID 720685)
How it was run: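 Compound (23 nL) or DMSO pinned into cell-free MEM with 10% FBS; blue fluorescence read at 405/460 nm excitation/emission, expressed as auto-fluorescence equivalency to triamterene.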

[15] = qHTS assay to test for compound auto fluorescence at 535 nm (green) in HepG2 cell free culture (AID 720686)
[16] = qHTS assay to test for compound auto fluorescence at 460 nm (blue) in HepG2 cells (AID 720687)
How it was run: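 Cells (2,000/well in MEM with 10% FBS) attached overnight at 37 C, then were exposed to compound or DMSO for 1 hr at 37 C, 5% CO2. Fluorescence read at Ex/Em 405/460 nm, expressed as triamterene-equivalent signal.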

[17] = target: Glucocorticoid receptor (Homo sapiens) (UniProt P04150); experiment: qHTS assay to identify small molecule agonists of the glucocorticoid receptor (GR) signaling pathway (AID 720691; active = well fitted activation curve with a large enough effect in the signal ratio in the repeat runs, not every such curve was filed as active; inconclusive = weak or mixed curves, or effect the other way; inactive = no such curve, though single readings can be large or run the other way; the % refers to the signal ratio; note: potency is the fitted concentration of half-maximal effect); conditions: GR-bla HeLa, beta-lactamase reporter ratio, 18 h; activation: at 62.4 µM (top of the series)
How it was run: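 GR-bla HeLa cells carrying a GRE-driven beta-lactamase reporter, exposed to compounds for 18 h at 37 C. Reporter activation read as fluorescence after 2 h with LiveBLAzer B/G FRET substrate at room temperature.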

[18] = qHTS assay for small molecule disruptors of the mitochondrial membrane potential (AID 720635); note: potency is the fitted concentration of half-maximal effect
How it was run: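 HepG2 cells (2,000/well) attached overnight at 37C, then took compound for 1 hr at 37C, 5% CO2. Mito-MPS dye was added for 30 min; fluorescence was read at 490/535 nm (monomers) and 540/590 nm (aggregates).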

[19] = target: Glucocorticoid receptor (Homo sapiens) (UniProt P04150); experiment: qHTS assay to identify small molecule antagonists of the glucocorticoid receptor (GR) signaling pathway (AID 720692; active = well fitted inhibition curve with a large enough effect in the signal ratio in the repeat runs, not every such curve was filed as active; inconclusive = weak or mixed curves, or effect the other way; inactive = no such curve, though single readings can be large or run the other way; the % refers to the signal ratio)
How it was run: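 GR-bla HeLa cells carrying a GRE-driven beta-lactamase reporter received compound after 4 h plating, then dexamethasone (5 nM final). After 18 h at 37C, the FRET substrate was loaded for 2 h at room temperature and fluorescence read.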

Sequence of Glucocorticoid receptor (Homo sapiens) (P04150 whole entry, looked up): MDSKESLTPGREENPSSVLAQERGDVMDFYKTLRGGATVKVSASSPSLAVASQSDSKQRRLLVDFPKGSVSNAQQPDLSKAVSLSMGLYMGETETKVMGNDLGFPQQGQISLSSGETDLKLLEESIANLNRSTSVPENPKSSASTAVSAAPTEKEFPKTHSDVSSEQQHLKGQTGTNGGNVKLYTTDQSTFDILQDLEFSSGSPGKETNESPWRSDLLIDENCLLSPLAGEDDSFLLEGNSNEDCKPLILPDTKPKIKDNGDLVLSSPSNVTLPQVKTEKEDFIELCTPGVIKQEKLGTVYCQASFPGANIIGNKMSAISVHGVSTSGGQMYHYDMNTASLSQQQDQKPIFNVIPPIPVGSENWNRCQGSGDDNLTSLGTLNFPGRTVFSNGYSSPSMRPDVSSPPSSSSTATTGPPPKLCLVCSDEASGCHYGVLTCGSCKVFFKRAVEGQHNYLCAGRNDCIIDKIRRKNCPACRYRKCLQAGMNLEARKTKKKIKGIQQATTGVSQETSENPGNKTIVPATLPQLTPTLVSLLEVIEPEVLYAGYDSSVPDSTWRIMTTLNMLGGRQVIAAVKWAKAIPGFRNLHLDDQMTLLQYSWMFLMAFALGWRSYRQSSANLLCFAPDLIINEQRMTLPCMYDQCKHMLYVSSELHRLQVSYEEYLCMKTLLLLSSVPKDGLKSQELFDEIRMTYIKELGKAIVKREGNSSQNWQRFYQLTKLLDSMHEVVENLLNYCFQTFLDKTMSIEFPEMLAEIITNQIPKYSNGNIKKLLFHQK

Compound	Potency [1]	Potency [2]	Potency [3]	Potency [4]	Potency [5]	Potency [6]	Potency [7]	Potency [8]	Potency [9]	Potency [10]	Potency [11]	Potency [12]	Potency [13]	outcome [14]	Potency [15]	outcome [16]	Potency [17]	Potency [18]	Potency [19]
CC1=C(/C=C/C(C)=C/C=C/C(C)=C/C(=O)Oc2c(C)c(C)c3c(c2C)CC[C@@](C)(CCC[C@H](C)CCC[C@H](C)CCCC(C)C)O3)C(C)(C)CCC1	inactive	inactive	inactive	inactive	inactive	inactive	inactive	inactive	inactive	inactive	inactive	inactive	inactive	inactive	inactive	inactive	inactive		
CC#CCC(C)[C@H](O)/C=C/[C@@H]1[C@H]2c3cccc(CCCC(=O)O)c3O[C@H]2C[C@H]1O (some centres undefined)	inactive	inactive	inactive	inactive	inactive	inactive	inactive	inactive	inactive	inactive	inactive	inactive	inactive	inactive	inactive	inactive	inactive		
CC(=O)O[C@H]1CC[C@@]2(C)C(=CC[C@@H]3[C@@H]2CC[C@]2(C)C(c4cccnc4)=CC[C@@H]32)C1	inactive	inactive	inactive	inactive	inactive	inactive	inactive	inactive	inactive	inactive	inactive	inactive	inactive	inactive	inactive	inactive	inactive		
CCN(CC)CCCC(C)Nc1cc(/C=C/c2ccccc2Cl)nc2cc(Cl)ccc12 (centres undefined)	inactive	inactive	inactive	inactive	inactive	inactive	inactive	inactive	inactive	inactive	inactive	inactive	inactive	inactive	inactive	inactive	inactive		
CC(CN1c2ccccc2Sc2cccnc21)N(C)C (centres undefined)	inactive	inactive	inactive	inactive	inactive	inactive	inactive	inactive	inactive	inactive	inactive	inactive	inactive	inactive	inactive	inactive	inactive		
c1ccc2c(c1)Sc1ccccc1N2CCN1CCCC1	inactive	inactive	inactive	inactive	inactive	inactive	inactive	inactive	inactive	inactive	inactive	inactive	inactive	inactive	inactive	inactive	inactive		
C[C@H]1C[C@@H]2[C@H]([C@@H](O)C[C@@]3(C)[C@H]2CC[C@]3(O)C(=O)COC(=O)CCC(=O)O)[C@@]2(C)C=CC(=O)C=C12	inactive	inactive	inactive	inactive	inactive	inactive	inactive	inactive	inactive	inactive	inactive	inactive	inactive	inactive	inactive	inactive	0.0268 µM [inconclusive] (active)		
C[C@H](/C=C/[C@H](C)C(C)(C)O)[C@H]1CC[C@H]2/C(=C/C=C3C[C@@H](O)C[C@H](O)C3)CCC[C@]12C	inactive	8.41 µM (active)	inactive	inactive	inactive	inactive	inactive	inactive	inactive	inactive	inactive	inactive	inactive	inactive	inactive	inactive	inactive		
CCCCC(F)(F)[C@@]1(O)CC[C@H]2[C@@H](CC(=O)[C@@H]2CCCCCCC(=O)O)O1	inactive	inactive	inactive	inactive	inactive	inactive	inactive	inactive	inactive	inactive	inactive	inactive	inactive	inactive	inactive	inactive	inactive		
C=CC1=C(C)C2=CC3=NC(=C(CC(=O)[O-])C4=NC(=C(C)C4=C([O-])[O-])C=c4[n-]c(c(C)c4CC)=CC1=N2)C(CCC(=O)[O-])C3C.[Cu+2].[Na+].[Na+].[Na+] (centres undefined)	inactive	inactive	23.7 µM (active)	inactive	inactive	inactive	inactive	inactive	inactive	inactive	inactive	inactive	inactive	inactive	inactive	inactive	inactive		
COc1ccc2c(c1)N(C[C@H](C)CN(C)C)c1ccccc1S2	inactive	inactive	inactive	inactive	inactive	inactive	inactive	inactive	inactive	inactive	inactive	inactive	inactive	inactive	inactive	inactive	inactive		
CN1CCC(CN2c3ccccc3Sc3ccccc32)C1 (centres undefined)	inactive	inactive	inactive	inactive	inactive	inactive	inactive	inactive	inactive	inactive	inactive	inactive	inactive	inactive	inactive	inactive			
C[C@]12CCC(=O)C=C1CC[C@@H]1[C@@H]2[C@@H](O)C[C@@]2(C)[C@H]1CC[C@]2(O)C(=O)COP(=O)(O)O	inactive	inactive	inactive	inactive	inactive	inactive	inactive	inactive	inactive	inactive	inactive	inactive	inactive	inactive	inactive	inactive	0.674 µM [inconclusive] (active)		
CN(C)C(=O)CCSC(SCCC(=O)O)c1cccc(/C=C/c2ccc3ccc(Cl)cc3n2)c1 (centres undefined)	4.73 µM (active)	29.8 µM (active)	23.7 µM (active)	29.8 µM (active)	inactive	inactive	inactive	inactive	inactive	inactive	inactive	inactive	inactive	inactive	inactive	inactive	inactive		
CCSc1ccc2c(c1)N(CCCN1CCN(C)CC1)c1ccccc1S2	inactive	inactive	inactive	inactive	inactive	inactive	inactive	inactive	inactive	inactive	inactive	inactive	inactive	inactive	inactive	inactive			
O=C(OCc1ccccc1)c1cccnc1	inactive	inactive	inactive	inactive	inactive	inactive	inactive	inactive	inactive	inactive	inactive	inactive	inactive	inactive	inactive	inactive	inactive		
Cc1cc(C(=O)NNCc2ccccc2)no1	inactive	inactive	inactive	inactive	inactive	inactive	inactive	inactive	inactive	inactive	inactive	inactive	inactive	inactive	inactive	inactive	inactive		
CN(C)CCC=C1c2ccccc2C(C)(C)c2ccccc21	inactive	inactive	inactive	inactive	inactive	inactive	inactive	inactive	inactive	inactive	inactive	inactive	inactive	inactive	inactive	inactive	inactive		
CCCCC/C=C\CCC(=O)N[C@H]1[C@H](Oc2c3cc4cc2Oc2ccc(cc2Cl)[C@@H](O[C@@H]2O[C@H](CO)[C@@H](O)[C@H](O)[C@H]2NC(C)=O)[C@@H]2NC(=O)[C@H](NC(=O)[C@@H]4NC(=O)[C@H]4NC(=O)[C@@H](Cc5ccc(c(Cl)c5)O3)NC(=O)[C@H](N)c3ccc(O)c(c3)Oc3cc(O)cc4c3)c3ccc(O)c(c3)-c3c(O[C@H]4O[C@H](CO)[C@@H](O)[C@H](O)[C@@H]4O)cc(O)cc3[C@@H](C(=O)O)NC2=O)O[C@H](CO)[C@@H](O)[C@@H]1O	inactive	inactive	inactive	inactive	inactive	inactive	inactive	inactive	inactive	inactive	inactive	inactive	inactive	inactive	inactive	inactive	inactive		
O=C(NOC[C@H](O)CO)c1ccc(F)c(F)c1Nc1ccc(I)cc1F	inactive	inactive	inactive	inactive	inactive	inactive	inactive	inactive	inactive	inactive	inactive	inactive	inactive	inactive	inactive	inactive			
CO[C@H]1C[C@H](O[C@H]2[C@H](C)O[C@@H](O[C@@H]3/C(C)=C/C[C@@H]4C[C@@H](C[C@]5(C=C[C@H](C)[C@@H](C6CCCCC6)O5)O4)OC(=O)[C@@H]4C=C(C)[C@@H](O)[C@H]5OC/C(=C\C=C\[C@@H]3C)[C@]54O)C[C@@H]2OC)O[C@@H](C)[C@@H]1O	inactive	6.68 µM (active)	13.3 µM (active)		inactive	inactive	inactive	inactive	inactive	inactive	inactive	inactive	inactive	inactive	inactive	inactive		11.9 µM (active)	
CN1[C@@H]2CC[C@H]1CC(OC(c1ccccc1)c1ccccc1)C2 (some centres undefined)	inactive	inactive	inactive	inactive	inactive	inactive	inactive	inactive	inactive	inactive	inactive	inactive	inactive	inactive	inactive	inactive	inactive		inactive
O=C(Nc1ccc(/C=C/c2ccc(NC(=O)c3cc(S(=O)(=O)O)c4cccnc4c3O)cc2S(=O)(=O)O)c(S(=O)(=O)O)c1)c1cc(S(=O)(=O)O)c2cccnc2c1O	inactive	inactive	inactive	inactive	inactive	inactive	inactive	inactive	inactive	inactive	inactive	inactive	inactive	inactive	inactive	inactive	inactive		inactive
